Rows were chosen to be rich in hits. Some 5.7% of all compounds tested hit in one or more screens of this group.
MPTP inh = blocks calcium-induced mitochondrial swelling; isolated mouse mitochondria, Ca2+ swelling absorbance, 30 min; inhibition, % at 10 µM; 1.4% of 360,000 active; AID 602449;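 active means inhibition of 50% or more, scaled per plate between neutral and stimulator controls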
FAS-TE inh = blocks the thioesterase domain of human fatty acid synthase; 0.67% of 360,000 active; P49327; AID 602261; inhibition, % at 15 µM; recombinant FAS-TE, OMFH fluorogenic substrate, fluorescence endpoint;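 active means compounds whose normalised, plate-corrected inhibition of enzyme fluorescence in the single-dose primary screen is 50% or more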
Myeloid diff MLP = compounds promoting myeloid differentiation | ER-HoxA9 myeloid progenitors, lysozyme-GFP differentiation, flow cytometry | calls only at 10 µM | 1% of 360,000 active | AID 624256;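 active means normalized GFP-positive differentiation at or above the plate's own cutoff, the solvent-only control mean plus 3 SD; inconclusive means no clear call, values can overlap the other calls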;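 further: cells exposed to compound for four days before flow analysis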
GRIN3A LBD mod = modulators (binders) of human NR3A ligand-binding domain; NR3A LBD differential scanning fluorimetry, Tm shift; 0% = protein alone, 100% = glycine-bound protein; Tm shift relative to glycine control, % at 25 µM; 2.5% of 340,000 active;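 active means melting temperature shift of at least 10% of the positive control shift, at one fixed dose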
rCAG binder = molecules binding r(CAG) RNA repeats; r(CAG) RNA repeat, TO-PRO-1 dye displacement fluorescence; inhibition, % at 3 µM; 1.3% of 370,000 active;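 active means inhibition above the plate cutoff, the mean of all test compounds on that plate plus 3 SD, cut at about 35% in these data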;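 further: higher means more dye released from RNA so lower well fluorescence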
Each line names hits and unclear results; the compound was inactive in the other large screens.

Cc1nc(C)c(C(=O)OCC(=O)Nc2ccccc2SCC#N)s1	Myeloid diff MLP active
Cc1ccc(Nc2ncnc(Cl)c2N)cc1	GRIN3A LBD mod 13
COc1ccc(CCN2C(=O)c3[nH]nc(-c4ccccc4O)c3C2c2cccc(Cl)c2)cc1 (stereo not given)	GRIN3A LBD mod 15.2
Cc1c(C(=O)N/N=C/c2cccnc2)nnn1-c1nonc1N	none
CCCCNC(=O)c1cc2c(=O)n3cccc(C)c3nc2n(Cc2ccccc2)c1=N	Myeloid diff MLP active
COC(=O)c1ccccc1NC(=O)[C@@H]1CCC(=O)N1C1OC(=O)c2c1ccc(OC)c2OC (stereo not given in full)	Myeloid diff MLP active
O=C(NC(=S)Nc1ccc(NC(=O)c2ccccc2)cc1)c1ccc(F)cc1	GRIN3A LBD mod 19.8
CCCCc1c(-c2ccccc2OC)ncn1Cc1c(Cl)cccc1Cl	none (no result: MPTP inh, FAS-TE inh, Myeloid diff MLP, GRIN3A LBD mod)
O=C(Nc1cccc(F)c1)Nc1ccc2c(c1)OCO2	GRIN3A LBD mod 37
Cc1cc(OCC(=O)OCC(=O)Nc2ccc(Cl)cn2)ccc1Cl	none
COC(=O)[C@@]12CCCCC=C1N(CCc1ccc(Cl)cc1)C(=O)[C@H]2CC(=O)NCCCCc1ccccc1	none (no result: MPTP inh, FAS-TE inh, Myeloid diff MLP, GRIN3A LBD mod)
COc1ccc(C)cc1N(C(=O)c1ccc(F)cc1)c1nc2ccccc2s1	GRIN3A LBD mod 11
CC(=O)Nc1cccc(C)c1	none
Cc1ccc(-c2nc(NC(=O)CSc3nnc4scc(-c5ccccc5)n34)ns2)cc1	Myeloid diff MLP active
O=C(NC1CCCCN(Cc2ccc(Cl)cc2)C1=O)c1ccc(Cl)cc1Cl (stereo not given)	none (no result: MPTP inh, FAS-TE inh, Myeloid diff MLP, GRIN3A LBD mod)
O=C(C(=O)N1CCC(CNC(=O)c2sc3ccccc3c2Cl)CC1)c1cccs1	none (no result: MPTP inh, FAS-TE inh, Myeloid diff MLP, GRIN3A LBD mod)
O=C(CCCN1C(=O)/C(=C/c2ccccc2)SC1=S)Nc1cccc(O)c1	GRIN3A LBD mod 12
Cc1occc1C(=O)Nc1ccc2c(c1)CCC2	GRIN3A LBD mod 11
O=c1oc2ccc(Cl)cc2cc1-c1ccccc1	GRIN3A LBD mod 14.1
Cc1nc(NC(N)=S)sc1C(=O)Nc1ccccc1	none
Oc1ccc2ccccc2c1/C=N/n1cnnc1	none
CCCN(C(=O)COC(=O)c1nc2nc(C)cc(C)n2n1)C1CCS(=O)(=O)C1 (stereo not given)	none
CC(C)NC(=S)NNC(=O)C12CC3CC(CC(C3)C1)C2	GRIN3A LBD mod 11.2
COc1cc(/C=N\NC(=O)C2COc3ccccc3O2)cc(OC)c1O (stereo not given)	none
CC1(C)N([O-])C(c2ccccc2)=C[N+](=O)C1(C)C	GRIN3A LBD mod 681.0
Fc1ccc(NC(=S)N/N=C/c2cccc(Br)c2)c(F)c1	GRIN3A LBD mod 32
CCC(=O)Nc1sc2c(c1C#N)CCC2	none
CC(=O)Nc1ccc(NC(=O)CSc2ccc(-c3ccc(-n4ccnc4)cc3)nn2)cc1	GRIN3A LBD mod 17
COc1ccc(N(CC(=O)NCc2ccccc2OC)S(=O)(=O)c2ccccc2[N+](=O)[O-])c(OC)c1	none
Nc1ccccc1Oc1ccc2ccccc2c1	none
COC(=O)c1ccc(CSc2ccccc2NC(=S)Nc2cccc(SC)c2)o1	none (no result: GRIN3A LBD mod)
Cc1ccccc1CN1[C@@H](C)[C@H](c2ccccc2)Oc2cccc(NCCc3ccccc3)c2S1(=O)=O	none (no result: MPTP inh, FAS-TE inh, Myeloid diff MLP, GRIN3A LBD mod)
Cc1ccc(-n2nnnc2SCC(=O)c2c(N)n(C3CC3)c(=O)[nH]c2=O)cc1	Myeloid diff MLP active
COC(=O)C1=C(C)N(C)C(=NCc2cccc(C(F)(F)F)c2)NC1c1cccc(Cl)c1 (stereo not given)	none (no result: MPTP inh, FAS-TE inh, Myeloid diff MLP, GRIN3A LBD mod)
CC(N=c1ccccn1C(=O)Nc1ccc(Cl)cc1)c1ccco1 (stereo not given)	GRIN3A LBD mod 23.9 (no result: MPTP inh, FAS-TE inh, Myeloid diff MLP, rCAG binder)
COc1ccc(/C=C/C(=O)c2ccc(NC(=O)c3cccs3)cc2)cc1OC	GRIN3A LBD mod 16
O=C(COC(=O)C1CCC1)Nc1cccc(S(=O)(=O)N2CCOCC2)c1	none
COC(=O)c1ccc2[nH]ccc2c1	none
O=C(CN1CCCCC1)c1c[nH]c2ccccc12	none
Cc1ccc(CNS(=O)(=O)c2ccc3c(c2)OCCO3)cc1	GRIN3A LBD mod 16
Cc1ccc(/C=N\NC(=O)c2ccc3c(c2)OCO3)o1	none
C#CCn1cc(/C=N/NC(=O)c2cc3ccccc3o2)c2ccccc21	GRIN3A LBD mod 13
CCCCNC(=O)C[C@H]1C[C@@]2(C(=O)OC)C(=C[C@H](COCc3ccccc3)O[C@@H]2C)N(Cc2ccccc2)C1=O	none (no result: MPTP inh, FAS-TE inh, Myeloid diff MLP, GRIN3A LBD mod)
